Most compounds without a hit are left out; they make up all but 14% or so of the library.
USP10 block: blocks human USP10 ubiquitin-rhodamine cleavage; 47,000 compounds, 1.1% hits; Q14694; purified USP10, Ub-rhodamine fluorescence, 60 min; AID 1645856; inhibition, % at 20 µM
USP8 inh: human USP8 deubiquitinase inhibition; P40818; purified USP8, Ub-rhodamine cleavage fluorescence, 30 min; inhibition, % at 20 µM; 47,000 compounds, 4.2% hits; AID 1645853
Target sequence (P40818 whole entry, looked up): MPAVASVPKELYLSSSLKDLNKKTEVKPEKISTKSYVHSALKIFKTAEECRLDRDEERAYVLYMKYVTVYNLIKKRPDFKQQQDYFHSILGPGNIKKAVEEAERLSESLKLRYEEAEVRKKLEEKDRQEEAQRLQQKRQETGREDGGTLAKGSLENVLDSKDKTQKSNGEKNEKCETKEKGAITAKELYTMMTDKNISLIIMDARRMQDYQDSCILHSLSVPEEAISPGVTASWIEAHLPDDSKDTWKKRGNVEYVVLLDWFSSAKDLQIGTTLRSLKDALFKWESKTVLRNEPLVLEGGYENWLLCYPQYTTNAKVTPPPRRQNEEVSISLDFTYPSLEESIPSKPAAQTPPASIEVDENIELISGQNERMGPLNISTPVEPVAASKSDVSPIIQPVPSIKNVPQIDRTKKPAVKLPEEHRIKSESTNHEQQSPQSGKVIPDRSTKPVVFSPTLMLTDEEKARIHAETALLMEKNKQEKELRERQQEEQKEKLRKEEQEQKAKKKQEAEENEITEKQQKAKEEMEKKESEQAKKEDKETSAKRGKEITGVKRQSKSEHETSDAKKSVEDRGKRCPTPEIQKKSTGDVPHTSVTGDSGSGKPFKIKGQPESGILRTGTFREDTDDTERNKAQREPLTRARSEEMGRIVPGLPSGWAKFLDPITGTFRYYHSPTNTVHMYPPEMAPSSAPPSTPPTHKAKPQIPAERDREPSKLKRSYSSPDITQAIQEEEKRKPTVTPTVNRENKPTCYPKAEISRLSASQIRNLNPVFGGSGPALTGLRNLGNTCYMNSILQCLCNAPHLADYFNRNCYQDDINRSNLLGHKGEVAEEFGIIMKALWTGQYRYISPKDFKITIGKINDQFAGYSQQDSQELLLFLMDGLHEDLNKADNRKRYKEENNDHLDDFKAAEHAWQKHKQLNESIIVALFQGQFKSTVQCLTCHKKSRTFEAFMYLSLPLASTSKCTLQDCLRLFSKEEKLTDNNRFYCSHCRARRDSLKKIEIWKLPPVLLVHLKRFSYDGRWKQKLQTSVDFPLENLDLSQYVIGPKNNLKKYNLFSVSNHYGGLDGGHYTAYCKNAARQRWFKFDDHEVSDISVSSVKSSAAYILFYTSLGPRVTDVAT
USP17 block: blocks human USP17 ubiquitin-rhodamine cleavage; A8MUK1; purified USP17, Ub-rhodamine cleavage fluorescence, 3 h; 47,000 compounds, 6.5% hits; AID 1645855; inhibition, % at 50 µM
USP28 block: inhibitors of human USP28 deubiquitinase. Q96RU2. purified USP28, Ub-rhodamine cleavage fluorescence, 30 min. inhibition, % at 25 µM. 47,000 compounds, 3% hits. AID 1645857
USP30 block: blocks human USP30 ubiquitin-rhodamine cleavage | 47,000 compounds, 5.3% hits | purified USP30, Ub-rhodamine cleavage fluorescence | AID 1645860 | inhibition, % at 25 µM
Of the large screens only hits and unclear results are named; the others gave an inactive call. No stated cut-off is given here; in the data, active means inhibition above about 30%; inactive means the rest.

N#Cc1c(N)nc2c(c1N)C(c1ccccc1)CO2 (centres undefined)	USP17 block 43.9, USP30 block 57.9
c1cc(-c2noc([C@@H]3CCCN3CC3CC3)n2)cc(N2CCCC2)n1	none
C=C(C/C=C/C(C)(C)O)[C@H]1CC[C@]2(C)[C@@H]1CC[C@@H]1[C@@]3(C)CC[C@H](O)C(C)(C)[C@@H]3CC[C@]12C	none
Cc1nn(CC(=O)N2CCc3ccccc3C2)c(C)c1[N+](=O)[O-]	none
CCOc1cccc(CNC(=O)C2c3ccccc3CC(=O)N2CC)c1 (centres undefined)	USP8 inh 55
COc1ccc(CC(=O)Nc2cc(-c3cn4cccnc4n3)ccc2C)cc1	USP17 block 37
O=C(/C=C/c1ccco1)Nc1nc2n(n1)C(c1ccccc1)CC(=O)N2 (centres undefined)	none
COc1cccc(CNC(=O)CCc2nnc3c(=O)n(-c4cccc(F)c4)ccn23)c1	none
COc1cccc(CN2CCC3(CC2)OC(C(=O)Nc2ccccc2)Cn2ccnc23)c1 (centres undefined)	none
O=C(O)c1ccc(Cn2cnc3ccccc3c2=O)o1	none
CN(Cc1ccc2c(c1)OCO2)C(C(=O)Nc1ccc(F)cc1)c1ccccc1 (centres undefined)	USP30 block 39
CC(C)(C)C(=O)N1CC(=O)N(CCCc2ccccc2)CC(O)C1 (centres undefined)	none
O=C(Nc1ccc(-n2cccc2)cc1)c1ccc(Cl)cc1	none
CC(C)CN1CCN(C(=O)c2snc(-c3ccccn3)c2N)CC1	none
O=C(c1cc(-c2ccnn2C2CCCC2)n2ccccc12)N1CCC(O)CC1	none
Cc1nc(-c2ccc(C(=O)Nc3cccc(F)c3)cc2)cs1	none
CCN(c1ccccc1)S(=O)(=O)c1cc2[nH]c3c(c2cc1C)C(=O)CC(C)(C)C3	USP17 block 33
O=C1C(NS(=O)(=O)Cc2cccc(F)c2)CCN1c1ccccc1 (centres undefined)	USP17 block 44, USP30 block 34
O=C(NCc1csc(-c2ccccc2)n1)c1cc(F)cc2c1OCOC2	USP17 block 33
Cc1ccc(-c2ccc(N3CCOCC3)nn2)cc1S(=O)(=O)N1CCOCC1	none (no result: USP17 block)
N#Cc1ccc(C(=O)Nc2ccc3c(N4CCOCC4)ncnc3c2)cc1	none
COc1ccc(-c2cc(=O)c3cc(OCC(N)=O)ccc3o2)cc1	none
COc1ccc2nc(C)cc(OCC(=O)Nc3cc(C)cc(C)c3)c2c1	USP17 block 35.9
CCC(C)(c1nnnn1-c1ccc(C)cc1)N(C)C (centres undefined)	none
CC(C)(C)C(=O)C1C2C(=O)N(c3ccc4c(c3)OCO4)C(=O)C2C2c3ccccc3C=CN12 (centres undefined)	USP8 inh 53.3, USP17 block 69.0, USP28 block 64.2
CCn1cnc2c1c(=O)n(CC(=O)Nc1cc(C(C)(C)C)ccc1OC)c(=O)n2Cc1ccccc1	none
O=C(COc1ccccc1-c1nnc(-c2ccccc2)o1)NCc1ccccc1F	none
CC(=O)Nc1ccc(S(=O)(=O)N2CCC(CC(=O)NCc3ccc(F)cc3)CC2)cc1	none
COc1ccc(NC(=O)COc2ccc3ccc(=O)oc3c2)cc1	USP17 block 57
Cc1cccc(NS(=O)(=O)c2cc3[nH]c4c(c3cc2C)C(=O)CC(C)(C)C4)c1	USP17 block 36
CCOC(=O)C1CCN(Cc2cc(=O)oc3cc(O)c(O)cc23)CC1	USP10 block 34, USP8 inh 91, USP17 block 85, USP28 block 85, USP30 block 52
NS(=O)(=O)c1ccc(CCNC(=O)C(=O)c2c[nH]c3ccccc23)cc1	USP28 block 36
CSc1ccc(CNC(=O)CC2CCN(S(=O)(=O)c3ccc(C)cc3)CC2)cc1	USP28 block 30.4, USP30 block 50.3
CCc1ccc(NC(=O)Cc2nc(-c3ccc(O)cc3O)cs2)cc1	USP17 block 38 (no result: USP28 block, USP30 block)
Cc1ccc(NC(=O)c2cnn3c2NC(C(=O)O)=CC3/C=C/c2ccccc2)cc1 (centres undefined)	USP8 inh 34
Cc1cccc(OCc2nc(-c3ccnc(N4CCCC4)c3)no2)c1	USP28 block 32
COc1cc(C(=O)Oc2ccc3ccc(=O)oc3c2)cc(OC)c1OC	USP30 block 45
Cc1nc(-c2cccc(NC(=O)c3cccc(F)c3)c2)cs1	none
CCc1ccc(C(C(=O)NC2CCCC2)N(Cc2ccc(OC)cc2)C(=O)c2ccco2)cc1 (centres undefined)	none
CCC1=C(c2ccc(C)cc2)S(=O)(=O)NC1=NCC(=O)NCCC1=CCCCC1	none
CCN(CC)c1ccc(C(=O)CN2CCC(S(=O)(=O)c3ccc(-c4ccco4)cc3)CC2)cc1	USP17 block 31
CCOC(=O)c1c(C)oc2ccc(N(C(=O)c3ccncc3)S(=O)(=O)c3ccc(OCC)cc3)cc12	USP28 block 38
COc1ccc(CNC(=O)CCc2nc3sc4c(c3c(=O)[nH]2)CCCCC4)cc1	USP17 block 50.7
COc1cc(C(=O)Nc2ccc(-c3csc(C)n3)cc2)cc(OC)c1OC	USP28 block 78
CC(C)[C@H](NC(=O)N1CCn2c1nc1ccccc12)C(=O)N[C@H](Cc1ccccc1)C(=O)O	none
Cc1cc(C(=O)C(=O)Nc2nnc(-c3cccnc3)s2)c(C)n1-c1ccccc1F	USP8 inh 37
CC1=C(c2ccc(C)c(C)c2)S(=O)(=O)NC1=NCC(=O)Nc1ccc(F)cc1F	USP17 block 48
O=C(N[C@@H]1CN(C2CCOC2)[C@@H]2COC[C@@H]21)c1cscn1 (some centres undefined)	none
O=C(COc1ccc(S(=O)(=O)N2CCOCC2)cc1)N1CCC(Cc2ccccc2)CC1	USP28 block 57
C[C@]12C(=O)N(c3ccccc3C(=O)NCCc3ccccc3)C(=O)N1CCc1c2[nH]c2ccccc12	USP17 block 41.2
CCc1ccc(Nc2cc(C(=O)N3CCC4(CC3)OCCO4)c3ccccc3n2)cc1	none
Cn1c(NC(=O)c2ccc(Cl)cc2)c(-c2ccccn2)c(=O)c2ccccc21	USP8 inh 43
CCCc1nc2sc3c(NCc4ccco4)ncnc3c2c2c1CCC2	USP28 block 80.2
Cc1ccccc1NC(=O)c1nc(-c2cn(Cc3ccc(F)cc3)nn2)no1	USP10 block 35, USP8 inh 95, USP17 block 78

Bioassay records (PubChem BioAssay)
